# From PubChem BioAssay
# Shown are actives, neighbours in structure and some others; about 3.5% of the full set was active somewhere.
# GPR151 ag = human GPR151 activation. PathHunter beta-arrestin GPR151 cells, luminescence. activation, % at 11.2 µM. Q8TDV0. AID 1508602. 650,000 tested, 1% active; in the data active = activation above about 4.9%;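 note: 0% = median of compound wells and 100% = cells with positive control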
# MITF primary = human MITF inhibition, primary screen | 650,000 tested, 0.91% active | AlphaScreen MITF homodimerization, bead proximity signal | inhibition, % at 2.6 µM | O75030; in the data active = inhibition above about 50%;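 note: 0% = vehicle wells with protein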
# TEAD-YAP block = TEAD-YAP interaction inhibition; inhibition, % at 9.12 µM; HEK-TIYL cells, TEAD-Gal4/YAP UAS-luciferase luminescence; 640,000 tested, 1.4% active; in the data active = inhibition above about 32%;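 note: 0% = median of test compound wells and 100% = reference inhibitor wells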
# FBW7 act = human FBW7 E3 ligase activation, primary screen; Q969H0; AlphaScreen FBW7–phospho-cyclin E peptide binding, activator screen; normalized activity (activation), % at 26.1 µM; 650,000 tested, 0.13% active; in the data active = normalized activity above about 1.9%;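 note: purified mutant Fbw7 with reduced substrate affinity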
# Target sequence (Q969H0 whole entry, looked up): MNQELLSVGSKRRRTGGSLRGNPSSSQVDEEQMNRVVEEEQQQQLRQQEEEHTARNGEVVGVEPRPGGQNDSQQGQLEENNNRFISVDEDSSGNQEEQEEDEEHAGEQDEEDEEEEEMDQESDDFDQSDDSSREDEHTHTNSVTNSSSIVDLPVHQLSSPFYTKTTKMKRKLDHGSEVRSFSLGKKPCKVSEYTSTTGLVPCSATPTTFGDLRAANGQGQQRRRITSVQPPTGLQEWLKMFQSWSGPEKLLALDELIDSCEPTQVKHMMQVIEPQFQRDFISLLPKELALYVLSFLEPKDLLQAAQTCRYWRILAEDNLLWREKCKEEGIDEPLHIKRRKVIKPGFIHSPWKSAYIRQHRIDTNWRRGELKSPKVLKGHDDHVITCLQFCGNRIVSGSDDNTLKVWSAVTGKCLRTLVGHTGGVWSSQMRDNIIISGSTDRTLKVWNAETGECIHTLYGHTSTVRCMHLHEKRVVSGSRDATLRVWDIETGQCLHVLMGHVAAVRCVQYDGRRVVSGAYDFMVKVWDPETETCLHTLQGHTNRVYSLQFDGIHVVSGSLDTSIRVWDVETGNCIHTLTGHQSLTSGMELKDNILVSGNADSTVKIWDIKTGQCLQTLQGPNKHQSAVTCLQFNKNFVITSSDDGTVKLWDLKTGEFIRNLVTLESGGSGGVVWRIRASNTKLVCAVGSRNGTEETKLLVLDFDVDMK
# GPR151 confirm = confirmation of human GPR151 activators; shares compounds with GPR151 ag; GPR151 PathHunter beta-arrestin cells, luminescence, 90 min; % of EA-reagent control over plate median; activation, % at 11.2 µM; 6,700 tested, under 10 active;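 active = mean percent activation across replicates above the confirmation screen cutoff of 4.91%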
# GPR119 ag = activates human GPR119 in a GPR151 counter-screen | shares compounds with GPR151 ag | GPR119 PathHunter beta-arrestin cells, luminescence, 90 min; 0 = compound-well median, 100 = enzyme-acceptor control | activation, % at 11.2 µM | 6,700 tested, 0.3% active;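 active = mean percent activation in the counterscreen above 29.09%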;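 note: counterscreen on off-target GPR119 to flag nonselective hits from the GPR151 activator screen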
# The depositor's hits bear a star; · = not tested or not shown.
SMILES,GPR151 ag,MITF primary,TEAD-YAP block,FBW7 act,GPR151 confirm,GPR119 ag
CCOC(=O)c1c(NC(=O)CSc2ccccn2)sc2c1CCCC2,6.8*,11,-11,0,0,-3
COc1ccccc1C(=O)Nc1ccnn1C1CCN(Cc2cccc(C(C)=O)c2)CC1,1,-3,-7,0,·,·
COc1cc(OC)nc(CSCC(=O)N2CCN(CC(=O)N3CCOCC3)CC2)n1,5.2*,8,1,0,0,-12
CC(c1ccco1)N(C)Cc1ccc(C(=O)NC23CC4CC(CC(C4)C2)C3)c(=O)[nH]1 (stereo not given),11*,-1,-4,0,0,4
Cc1ccc(N2C(=O)NC(=O)/C(=C\c3cc(C)n(C)c3C)C2=O)cc1,-1,15,5,0,·,·
CCOC(=O)c1ccc(NC(=O)C(C)N(c2ccc(C)c(C)c2)S(C)(=O)=O)cc1 (stereo not given),5.1*,-3,-8,0,0,13
COc1cc(Cl)c(S(=O)(=O)N2CCN(Cc3ccccc3)CC2)cc1Cl,6.5*,11,5,0,0,-17
Cc1cccn2c(CN3CCOCC3)c(C(=O)N3CCCCC3)nc12,0,8,-13,0,·,·
COc1ccc(N2C(=O)CSC2c2cccc(F)c2)c(OC)c1 (stereo not given),-1,-25,3,0,·,·
CCCCN1C(=O)c2ccc(C(=O)Nc3cc(Cl)ccc3C(=O)O)cc2C1=O,7.2*,3,8,0,0,-1
Cc1ccc(NC(=O)CSc2nc(=O)n(Cc3ccco3)c3c2CCC3)cc1F,6.6*,-14,2,0,-2,-18
Cc1nc2nc(NCc3ccccc3F)[nH]n2c(=O)c1C,5.0*,-7,3,0,0,0
COc1ccc(C(=O)c2sc3nc(C)cc(-c4cccs4)c3c2N)cc1,0,2,-2,0,·,·
COc1ccc(NC(=O)c2ccc3c(=O)n(C4CCCCC4)c(SCc4nc5ccccc5[nH]4)nc3c2)cc1OC,1,19,-8,0,·,·
COc1ccc(-n2c(/C=C/N(C)C)c([N+](=O)[O-])c3ccc(O)c(COC(C)=O)c32)cc1,0,15,12,0,·,·
COc1cccc2c1CC(C(=O)Nc1ccc(-c3cn[nH]c3C)cc1OCCN(C)C)CO2 (stereo not given),6.8*,10,7,0,0,-2
Oc1ccc(-c2nc(-c3cccc(C(F)(F)F)c3)c(-c3ccccc3)[nH]2)cc1,5.8*,7,12,0,0,-4
CCCCSc1nnc2c(n1)OC(c1ccccc1OC)Nc1ccccc1-2 (stereo not given),-2,0,-9,0,·,·
CCOC(CCl)/S(=N\S(=O)(=O)c1ccccc1)c1ccccc1[N+](=O)[O-] (stereo not given),0,6,-1,0,·,·
COc1ccc(Cl)cc1NC(=O)n1cc(C)cn1,-1,6,6,0,·,·
CCOc1ccc(NC(=O)Cn2c(-n3nc(C)cc3C)nc(C)cc2=O)cc1,9.1*,10,14,0,1,7
O=C(NCCCn1ccnc1)c1cc2nc(-c3cccs3)cc(C(F)(F)F)n2n1,7.3*,11,2,0,0,12
COc1ccc(/C=N/Nc2ncc(F)c(N3CCOCC3)n2)c(OC)c1,-1,24,-24,0,·,·
COc1ccc(C(c2c(N)n(C)c(=O)n(C)c2=O)c2c(N)n(C)c(=O)n(C)c2=O)cc1,0,-19,3,0,·,·
CCOc1ccc(Nc2cc(C)nc3ccc(OC)cc23)cc1,1,11,12,0,·,·
Cc1cc2nc(-c3cc(NC(=O)c4cccnc4)ccc3Cl)oc2cc1C,5.3*,-3,-9,0,0,13
CNc1nc(Nc2ccc(C)c(C)c2)c2nccnc2n1,-2,0,6,1,·,·
O=C(NCCc1ccc(F)cc1)C(=O)Nc1cccc(Cl)c1,0,6,11,0,·,·
COc1ccc(/C=N/Nc2ccc(S(=O)(=O)O)cc2)cc1,-1,-2,3,-1,·,·
COc1ccc(CCc2nnc(CCC(=O)NCc3ccccc3F)o2)cc1,0,-26,-47,0,·,·
